DAX1 inh-1: DAX1 (NR0B1) inhibitors on StAR promoter, primary screen, cell-based, luminescence, SF-1 (NR5A1), full-length DAX-1 | HEK293T StAR-luciferase reporter, SF-1/DAX-1 repression relief | actives 1.1% (n = 370,000) | AID 652010, 2013 | inhibition, % at 6.8 µM;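 active = inhibition above the mean over all tested compounds plus 3 SD, cut at about 3.6% in these data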;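 note: higher inhibition means more luminescence from relief of DAX-1 repression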
ssDAF12 agonist: S. stercoralis DAF-12 nuclear receptor activators, primary screen, cell-based, luminescence, HEK293, GRIP1 co-expression, lit1-tk-luc | Nuclear hormone receptor DAF-12 (Strongyloides stercoralis) | HEK293 ssDAF-12/GRIP1 lit1-tk-luc reporter; % of 3 µM dafachronic acid response | activation, % at 6.8 µM | actives 1% (n = 370,000);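 active = activation above the mean over all tested compounds plus 3 SD, cut at about 0.9% in these data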
hgDAF12 agonist: H. glycines DAF-12 receptor agonists, primary screen, cell-based, luminescence, HEK293, GAL4 fusion, UAS-luciferase; activation, % at 6.8 µM; actives 1.8% (n = 370,000); HEK293 GAL4-hgDAF12 UAS-luciferase reporter, agonist luminescence; normalized to butyrate control; AID 687014, 2013;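 active = activation above a cutoff set at the mean of all screened compounds plus 3 SD, cut at about 10% in these data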
hcDAF-12 act: H. contortus DAF-12 nuclear receptor activators, primary screen, cell-based, luminescence, HEK293, lit1-tk-luc reporter; actives 1.4% (n = 370,000); activation, % at 6.8 µM; HEK293 hcDAF-12 lit1-tk-luc reporter; 0% DMSO, 100% Δ7-dafachronic acid; AID 652067, 2013;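 active = activation above the mean of all tested compounds plus 3 SD, cut at about 5.5% in these data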
DAX1 inh-2: DAX1 (NR0B1) inhibitors, primary screen, cell-based, HEK293, Gal4-DAX1, luciferase luminescence; Nuclear receptor subfamily 0 group B member 1 (Homo sapiens), P51843; actives 0.99% (n = 340,000); inhibition, % at 6.75 µM; HEK293 Gal4-DAX1 luciferase reporter;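 active = inhibition above the mean over all tested compounds plus 3 SD, cut at about 4.2% in these data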;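 note: inhibition shows as a rise in luminescence from relieved DAX1 repression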
Target sequence (P51843 207-470 limits assumed): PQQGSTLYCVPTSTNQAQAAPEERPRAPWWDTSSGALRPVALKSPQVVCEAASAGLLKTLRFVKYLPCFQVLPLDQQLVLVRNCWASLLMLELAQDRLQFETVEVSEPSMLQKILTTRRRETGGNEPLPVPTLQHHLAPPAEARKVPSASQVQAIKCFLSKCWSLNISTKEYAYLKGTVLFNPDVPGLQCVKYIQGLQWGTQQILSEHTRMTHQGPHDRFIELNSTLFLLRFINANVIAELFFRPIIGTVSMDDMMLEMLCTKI
Hits are given with their value; . = inactive; / = not tested or not shown. Rows were chosen to be rich in hits. Some 4.1% of all compounds tested hit in one or more screens of this group.

SMILES	DAX1 inh-1	ssDAF12 agonist	hgDAF12 agonist	hcDAF-12 act	DAX1 inh-2
CC(C(=O)Nc1ccc2c(c1)OCCO2)n1nnc(-c2ccccc2)n1 (configuration not stated)	.	.	.	.	.
O=C(NCCOc1ccccc1)C1CCCCC1	4.1	.	.	.	.
C=CCNC(=O)CSc1nc2c(c(=O)[nH]1)CCCC2	.	.	.	.	/
COc1ccc(NC(=O)CCOc2ccccc2C)cc1S(=O)(=O)N1CCCCC1	.	.	.	.	.
COC(=O)c1[nH]c2ccc(C)cc2c1NC(=O)NC1CCCCC1	.	.	.	.	.
CCCc1cc(C(=O)NCCc2ccccc2)no1	.	.	11	.	.
Cc1ccc(NC(=O)CCSc2ccccn2)cc1	4.4	.	10.9	.	4.2
O=C(CCc1nc(-c2cccs2)no1)Nc1cnc2ccccc2c1	.	1.7	.	.	.
Cc1ccccc1Cn1cc(CN2[C@@H](CC(C)C)COc3cccc(F)c3S2(=O)=O)nn1	.	.	.	.	/
C/C(=N/NC(=O)c1cccnc1)c1cccc(O)c1	.	.	.	.	/
Cc1ccc(-c2[nH]c3ccccc3c2SCCNC(=O)c2cc3ccccc3oc2=O)cc1	.	.	.	6.5	.
O=C(NCC(c1ccco1)N1CCN(c2ccccc2)CC1)c1cccs1 (configuration not stated)	.	.	.	.	.
O=C(/C=C1\OCc2ccccc21)OCc1ccccc1	.	.	12	.	/
CCN(CC)CCNC(=O)c1ccc(NC(=O)c2cccc(S(=O)(=O)N3CCc4ccccc43)c2)cc1	3.9	.	.	.	.
Cc1nn(-c2ccccc2)c(/N=C/c2ccc(O)cc2)c1-c1ccccc1	.	1.0	.	.	.
Clc1cccc(Cl)c1C[n+]1cccc2ccccc21	.	.	.	.	.
Oc1ccc(-c2[nH]ncc2-c2ccc(Cl)cc2)c(O)c1	.	.	.	.	.
O=C1c2cccc3cccc(c23)C(=O)N1c1ccccc1Cl	.	.	.	.	.
O=C(NCCc1ccccc1)OCc1cn(Cc2cccc(C(F)(F)F)c2)nn1	.	.	.	.	/
O=C(CN(Cc1ccc(F)cc1)C(=O)CCC(=O)Nc1nccs1)NCc1ccc(F)cc1	.	.	.	.	4.6
CN(Cc1ccccc1)C(=O)OCc1cn(Cc2cc(F)ccc2F)nn1	.	.	.	.	/
COc1ccccc1C(=O)NNC(=S)NC(=O)c1sc2ccccc2c1Cl	.	.	.	6.1	.
Cc1c(N=C2C=CC(=O)c3ccccc32)c(=O)n(-c2ccccc2)n1C	.	1.4	.	.	.
CCOC(=O)Cn1nc(-c2ccccc2)c2cnc3ccc(C)cc3c21	.	.	.	6.3	.
O=C(CCN1C(=O)S/C(=C\C=C\c2ccccc2)C1=O)Nc1ccc(O)cc1	.	.	11.7	.	.
SMILES	DAX1 inh-1	ssDAF12 agonist	hgDAF12 agonist	hcDAF-12 act	DAX1 inh-2
COc1cc(/C=N/Nc2ccccn2)cc(OC)c1O	.	.	.	.	.
COc1c(OC(C)=O)ccc(/C=C/c2ccc3cccc(OC)c3n2)c1[N+](=O)[O-]	.	.	.	.	.
CCCCOCCCNC(=O)C[C@@H]1C(=O)N2CCCC3=C2[C@@]1(C(=O)OC)CCCC3	.	.	.	.	/
O=C(c1ccccc1C(F)(F)F)N1CCN(S(=O)(=O)c2ccccc2)CC1	.	.	.	.	7.5
Cc1ccc(CSCC(=O)NCc2ccc(F)cc2)cc1	.	.	.	.	.
COc1cc(NC(=O)C/C(C)=N/NC(=O)c2cccc(O)c2)c(OC)cc1Cl	.	.	12	6.1	.
Cc1ccc(-n2c(COc3ccccc3)nnc2SCC(=O)Nc2ccccc2-c2ccccc2)cc1	.	.	.	.	/
Cn1c(-c2ccc(F)cc2)cnc1SCC(=O)N1CCCc2ccccc21	.	.	.	.	.
COc1ccc(NC(=O)COCC(=O)Nc2ccc(C)cc2)cc1	.	.	.	.	5.6
C=CCN(CC=C)C(=S)NC(=O)/C=C/c1ccc(OC)cc1	.	1.4	.	.	.
c1ccc(CSc2ccc(-c3cccs3)nn2)nc1	3.8	.	12	.	.
Cn1c(-c2ccccc2)n[nH]c1=S	.	.	.	.	.
Cc1nc2sc(-c3ccccc3)cc2c(=O)n1/N=C/N(C)C	.	0.9	10.6	.	.
C=CCn1c(SCC(=O)OC(C)C)nnc1-c1ccc(C)cc1	.	.	.	.	/
O=C(/C=C/c1cccs1)c1ccc(N2CCOCC2)cc1	.	.	11.3	.	.
Cc1nc2c(-c3ccc(F)cc3)cnn2c2c1CCC2	.	.	.	5.7	.
OC[C@H]1O[C@@H](c2nc(-c3cccc4ccccc34)no2)[C@H](O)[C@@H]1O	.	.	12.8	.	/
O=C(CSc1nc2ncccc2[nH]1)N1CCOCC1	.	.	.	.	/
CCCCCc1ccc(NC(=O)OCCCN2CCC3(CCC(c4ccccc4)CC3)C2=O)cc1 (configuration not stated)	.	.	.	.	/
COc1cc(/C=C2/C(=N)N3N=C(CC(=O)N4CCOCC4)SC3=NC2=O)ccc1OC(C)c1ccccc1 (configuration not stated)	.	2.2	.	.	.
COc1ccc2c(c1)c(=O)oc1cc(O)ccc12	.	.	.	.	4.7
Cc1ccc(NC(=O)C2OCCc3ccccc32)cc1C (configuration not stated)	.	.	11	.	.
O=c1oc(Nc2ccccc2F)nc2ccccc12	.	.	.	.	.
C=CCc1cccc(CNc2nc3ccccc3n2CCC)c1O	.	.	.	.	4.7
O=C(Nc1ccc(O)cc1)C1CCCN1S(=O)(=O)c1ccc(F)cc1 (configuration not stated)	.	.	.	.	4.6
O=C(Nc1nnc(C(F)(F)F)s1)c1cccnc1	.	.	.	5.6	.
O=C(CC1C(=O)OCN1C(=O)OCc1ccccc1)OCC(=O)c1ccccc1 (configuration not stated)	.	.	.	.	4.9
COc1ccc(C(=O)NC(=S)N2CCNC(=O)C2)cc1Br	.	.	.	.	.
Cc1nc2sc(-c3ccccc3)cc2c(=O)n1-n1cccc1	.	.	11.4	.	.
Cc1ccsc1/C=C(\C#N)C(=O)Nc1c(C)n(C)n(-c2ccccc2)c1=O	.	.	.	.	4.8
